Assay outcomes as filed in PubChem.
SMN2 splice enh: increases expression of the SMN2 splice variant; HEK293 SMN2-luciferase splicing reporter, luminescence, 30-36 h; Potency, µM (titrated, usually from 46.1 µM), hits mostly activators; hit rate 2.8% among 210,000; note: nearly all actives have a fitted effect of over 55% in size
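HEK293 cells carry an SMN2 minigene-luciferase reporter in which exon 7 inclusion puts luciferase in frame. Cells were seeded at 2000 cells/well, attached for 10-12 hours, then exposed to compounds for 30-36 hours at 37C before ONE-Glo luminescence.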
NPC1 promoter act: activators of NPC1 promoter | Huh7 NPC1 promoter luciferase reporter, 24 h | Potency, µM (titrated, usually from 9.22 µM), most hits filed as activators | hit rate 2.4% among 320,000 | AID 485313; note: nearly all actives have a fitted effect of over 60% in size
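Luminescence from an NPC1 promoter-driven luciferase reporter in stably transfected Huh7 cells was measured after 24 h compound treatment at 37 °C, followed by 10 min ambient incubation with luciferase detection reagent.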
ELG1 genotoxic: induces genotoxicity in HEK293T cells with luciferase-tagged ELG1; Potency, µM (titrated, usually from 46 µM), usual class: activators; HEK293T ELG1-luciferase reporter, luminescence, 16 h; hit rate 1.3% among 330,000; AID 504466; note: nearly all actives have a fitted effect of over 60% in size
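Reporter readout depends on ELG1 protein level, which increases with genetic stress. After 16 hr compound exposure at 37 °C, luciferase activity was quantified using ONE-Glo.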
Rab9 promoter act: Rab9 promoter activation; Huh7 Rab9 promoter-luciferase reporter, luminescence, 24 h; Potency, µM (doses to about 9.22 µM), most hits filed as activators; hit rate 2.8% among 320,000; note: nearly all actives have a fitted effect of over 60% in size
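Measured in stably transfected Huh7 cells bearing a Rab9 promoter–luciferase construct: 24 h compound treatment at 37 °C, followed by luminescence detection.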
FLuc counter: counter-screen for miR-21 project: firefly luciferase inhibitors or activators; Potency, µM (series often up to 57.5 µM), most hits filed as inhibitors; AID 588342; hit rate 6.9% among 360,000; P08659; purified FLuc, Km substrates, luminescence inhibition; note: nearly all actives have a fitted effect of over 55% in size
Target sequence (P08659 whole entry, looked up): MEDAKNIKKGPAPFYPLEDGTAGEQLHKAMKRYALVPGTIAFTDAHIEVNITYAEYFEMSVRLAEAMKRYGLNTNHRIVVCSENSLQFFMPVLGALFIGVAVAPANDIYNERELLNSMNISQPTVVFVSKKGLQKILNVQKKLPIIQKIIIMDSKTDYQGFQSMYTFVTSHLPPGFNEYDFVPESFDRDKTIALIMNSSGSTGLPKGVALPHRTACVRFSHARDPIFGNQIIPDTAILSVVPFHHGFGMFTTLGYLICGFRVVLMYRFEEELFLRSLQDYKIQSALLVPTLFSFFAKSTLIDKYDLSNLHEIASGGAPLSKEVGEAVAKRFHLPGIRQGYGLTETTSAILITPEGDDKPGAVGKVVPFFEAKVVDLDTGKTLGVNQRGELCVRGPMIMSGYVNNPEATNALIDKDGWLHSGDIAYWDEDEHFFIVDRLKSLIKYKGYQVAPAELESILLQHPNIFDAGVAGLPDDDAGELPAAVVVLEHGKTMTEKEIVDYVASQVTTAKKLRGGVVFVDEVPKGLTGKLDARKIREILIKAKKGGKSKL
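Purified P. pyralis luciferase (10nM final) with 10uM D-luciferin and 10uM ATP (Km levels) in 50mM Tris acetate pH 7.5, 10mM Mg acetate, 0.01% Tween-20, 0.05% BSA; qHTS 6-point titration, ~60 µM downward; luminescence read.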
Numbers stand for hits; i = inactive; ? = inconclusive; nt = not tested or not shown; [ ] = dose if it differs, or a comment. The list is not random: actives were taken first. Their share in the collection is about 7.4%. Calls come from the whole dose curve; as a rule, active = well fitted curve in the direction sought with a large enough effect; inconclusive = small, poorly fitted or top-dose-only effect, or another doubt; inactive = no such curve, though single readings can be large; an effect the other way counts as inactive or inconclusive.

SMILES	SMN2 splice enh	NPC1 promoter act	ELG1 genotoxic	Rab9 promoter act	FLuc counter
COc1ccc(/C=C/C(=O)NC(=S)NNC(=O)c2cnccn2)cc1	nt	i	?	i	17µM
Cc1ccc(CNC(=O)c2ccc[nH]2)cc1	i	i	i	i	i
CCc1ccc(NC(=O)CCCc2nnc3n(CC(C)C)c(=O)c4sccc4n23)cc1	nt	nt	nt	nt	i
CCSc1nnc(-c2ccccc2SC)o1	i	i	i	i	?
COc1cccc2sc3ccc(C#Cc4ccc(N)cc4)cc3c(=O)c12	nt	3.5µM	?	2.5µM	4.8µM
Cc1ccc(CSc2nc(-c3ccc(C(C)(C)C)cc3)nc3cc(=O)[nH]n23)cc1	nt	nt	nt	nt	i
Cc1cc(N2CCOCC2)n2ncc(-c3ccc(Cl)cc3)c2n1	nt	2.2µM	?	0.63µM	0.6µM
Cc1ccc2nc(N(Cc3cccnc3)C(=O)C3CCCCC3)sc2c1	nt	nt	nt	nt	i
CSc1ccccc1OCc1cc(C(=O)N2CCN(C3CCCC3)C(=O)C2)no1	nt	?	?	?	17µM
C=CCNc1nc2c(c(=O)n(C)c(=O)n2C)n1Cc1ccc(F)cc1	i	i	21µM	i	i
Clc1ccc(-c2cn3nc4c(nc3n2)CCCC4)cc1	1.78µM	0.199µM	?	0.316µM	0.239µM
CSc1ccc(CCNC(=O)C2=C(C)C(=O)OC23CCCCC3)cc1	i	nt	nt	nt	i
CCOc1ccc(C(=O)Nc2ccc(N3CCN(C)CC3)cc2)cc1	nt	i	i	i	12µM
COc1ccccc1N(CC(=O)Nc1cc(C)on1)S(=O)(=O)c1cccc(C(F)(F)F)c1	nt	i	i	i	i
Cc1nn2cc(-c3ccc(OC(C)C)cc3)nc2s1	i	nt	nt	nt	1.3µM
CCN(CC)S(=O)(=O)c1cccc(NC(=O)c2cc3ccccc3o2)c1	i	i	i	i	12µM
CC(=O)c1ccc(NC(=O)CSc2ccc3nc(-c4ccccc4)cn3n2)cc1	nt	nt	nt	nt	12µM
CCOC(=O)c1ccc2c(c1)N(CC(=O)N(C)c1ccccc1)C(=O)c1ccccc1S2	nt	nt	nt	nt	i
Cc1nc(C)c(-c2ccc(SCC(=O)Nc3ccccc3)nn2)s1	nt	i	i	i	?
CN(C)c1ccc(-c2ccc3c(=O)c4ccccc4n(C)c3c2)cn1	nt	2.51µM	16.4µM	2.24µM	4.78µM
c1ccc(OCCn2c(COc3ccccc3)nc3ccccc32)cc1	i	nt	nt	nt	?
O=C(CNCc1ccccc1Cl)Nc1ccc2c(c1)OCCO2	nt	3.16µM	?	2.82µM	21.3µM
COc1cc(NC(=O)CCc2c(C)nn(-c3ccc4nncn4n3)c2C)cc(OC)c1OC	nt	nt	nt	nt	i
O=C(Nc1ccc2c(c1)OCCO2)c1ccccc1F	13µM	0.79µM	1.8µM	0.56µM	3.4µM
CCOc1ccc(NC(=O)c2ccc(NCC(=O)N3CCCCCC3)cc2)cc1	i	i	i	i	10.7µM
SMILES	SMN2 splice enh	NPC1 promoter act	ELG1 genotoxic	Rab9 promoter act	FLuc counter
Cc1cc(C)c(/C=C/c2onc(C)c2S(=O)(=O)N2CCC(C(=O)Nc3ccc(Cl)c(C(F)(F)F)c3)CC2)c(C)c1	nt	nt	nt	nt	i
C#CCCOC(=O)N1C2=NC(C(=O)OC)=C(C(=O)OC)[C@@H]3N(Cc4ccccc4)c4ccccc4[C@]23C[C@H]1C(=O)OC	i[9.22 µM]	i	i	i	i
O=C(Nc1cccc(S(=O)(=O)N2CCOCC2)c1)c1cc2ccccc2o1	nt	i	i	i	16.9µM
COc1cc(OC)c(NC(=O)c2nnn(Cc3ccc(C)cc3)c2N)cc1Cl	i	nt	nt	nt	i
CCOc1ccc(CNC(=O)c2ccc3c(c2)sc2nc(-c4ccccc4)cn23)cc1	nt	nt	nt	nt	i
CC(=O)c1ccc(NC(=O)CC2Oc3ccc(C)cc3NC2=O)cc1 (configuration not stated)	i	nt	nt	nt	i
O=C(NC(=S)Nc1ccc(F)cc1)c1ccc2c(c1)OCCO2	?	0.63µM	?	0.5µM	1.9µM
O=C(O)c1ccc(N/N=C/c2c(F)cccc2Cl)cc1	nt	?	0.29µM	1.3µM	0.3µM
O=C(Cn1nnc(-c2ccc(N3CCOCC3)cc2)n1)OC1CCCCC1	i	i	i	i	12µM
Cc1cnc(NC(=O)COc2ccccc2)s1	11µM	2µM	?	2.2µM	11µM
Cc1cc(NC(=O)c2ccccc2)no1	nt	?	?	?	24µM
COC(CNC(=O)c1cccc2c1C(=O)N(Cc1cccnc1)C2)OC	i	i	i	i	i
CC1=NOC(=O)/C1=C\c1ccc(-c2ccc(Br)cc2C(=O)O)o1	nt	i	i	i	?
Cc1cn2c(=O)cc(COC(=O)c3cccc(NC(=O)c4ccccc4C)c3)nc2s1	nt	nt	nt	nt	i
COc1ccc(-c2coc3cc(O)ccc3c2=O)c(OC)c1	i	nt	nt	nt	nt
Cc1ccc(C(=O)N2CCN(c3ccc(NC(=S)NC(=O)c4cccs4)cc3)CC2)cc1	nt	i	i	i	i
Cc1sc(NC(=O)c2cccs2)nc1-c1ccccc1	nt	i	i	?	11µM
COC(=O)c1sc(NC(=O)c2ccco2)nc1C	i	i	i	i	?
COc1cccc(NS(=O)(=O)c2ccc(OC)c(OC)c2)c1	i	i	i	i	i
Cc1cc(C(=O)Nc2ccc3c(c2)OCO3)cs1	13µM	1.8µM	7.3µM	1.3µM	4.8µM
O=C(NCCS(=O)(=O)N1CCCCC1)c1ccccc1	nt	i	i	i	i
COc1ccc(C(=O)C[n+]2ccc3ccccc3c2C)cc1	nt	?	i	1µM	i
COc1ccc(CCNC(=O)c2coc(=O)c(Br)c2)cc1	nt	i	18µM	i	i
COC(=O)c1cc(-c2ccc(OC)cc2)n[nH]1	?	?	?	?	27µM
Cn1c(SCc2ccccc2F)nc2c([nH]c3ccccc32)c1=O	nt	nt	nt	nt	i
SMILES	SMN2 splice enh	NPC1 promoter act	ELG1 genotoxic	Rab9 promoter act	FLuc counter
CCN(CC)c1ccc2cc(-c3nc(-c4ccccc4)no3)c(=O)oc2c1	nt	nt	nt	nt	6.01µM
O=C(Oc1ccc2cc(Br)ccc2c1)c1cccnc1	i	i	i	i	?
COc1cccc(OC)c1C(=O)Nc1ccc(C(=O)c2ccncc2)cc1	nt	i	i	i	i
Cn1c(NCc2c[nH]c3ccccc23)nc2ccccc21	11µM	2.2µM	i	2µM	9.5µM
CC(C)Oc1ccc(C2CC(=O)N(c3cccc(/C=C/C(=O)O)c3)C2=O)cc1 (configuration not stated)	nt	i	i	i	24µM
Brc1cccc(Nc2nc(-c3cccnc3)cs2)c1	nt	?	?	i	9.5µM
Cc1ccc(-c2noc(C3CCCN(C(=O)c4ccccc4Br)C3)n2)o1 (configuration not stated)	nt	?	i	?	?
Cc1nc2oc3ccc(F)cc3c(=O)c2cc1C(=O)NC(C)(C)C	?	i	?	i	?
Cc1nnc(N/N=C/c2ccc(-c3ccccc3F)o2)n1N	nt	i	?	?	21.3µM
COc1cc(/C=C/c2nc(C#N)c(N3CCCCC3)o2)cc(OC)c1OC	i	nt	nt	nt	?
CC(=O)Nc1ccc(N)cc1	i	i	i	i	i
